# Rows were chosen to be rich in hits. Some 5.4% of all compounds tested hit in one or more screens of this group.
# SMARCA2 activ: increases SMARCA2 function in MMTV reporter cells. 370,000 tested, 1% active. activation, % at 9.1 µM. MG213 cells, MMTV-luciferase reporter, dexamethasone, overnight; in the data active means activation above about 7.8%
# PfM18AAP inh: blocks P. falciparum M18 aspartyl aminopeptidase | recombinant PfM18AAP, H-Glu-NHMec fluorogenic cleavage | inhibition, % at 7.35 µM | 290,000 tested, 1.2% active;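 active means inhibition above the campaign mean inhibition over all tested compounds plus 3 SD, cut at about 28% in these data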
# Exocytosis inh: lytic granule exocytosis inhibition; AID 651702; TALL-104 LAMP-1 surface exposure, flow cytometry; cells stimulated with thapsigargin and PMA; inhibition, % at 10 µM; 360,000 tested, 0.66% active;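 active means inhibition above about 55%, limit read from the data; inconclusive means no clear call, values can overlap the other calls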
# beta cell repl: inducers of beta-cell replication in MIN6 cells; MIN6 cells proliferation, ATPlite luminescence, 48 h; cells starved in 0.2% serum; 100% = growth in 10% serum; proliferation, % at 10 µM; 330,000 tested, 0.29% active;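 active means compounds whose signal lies at least 3.5 SD above the mean of all wells on their plate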
# ALR inh: inhibitors of human sulfhydryl oxidase ALR; 290,000 tested, 3.8% active; purified ALR, DTT oxidation, H2O2 HRP-luminol luminescence; AID 485317; inhibition, % (concentration not given with the values); P55789;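 active means mean replicate inhibition above about 79%, with every replicate also reaching it, limit read from the data; inconclusive means only one of the two criteria met; inactive means mean below limit and not every replicate reaching it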
# Target sequence (P55789 whole entry, looked up): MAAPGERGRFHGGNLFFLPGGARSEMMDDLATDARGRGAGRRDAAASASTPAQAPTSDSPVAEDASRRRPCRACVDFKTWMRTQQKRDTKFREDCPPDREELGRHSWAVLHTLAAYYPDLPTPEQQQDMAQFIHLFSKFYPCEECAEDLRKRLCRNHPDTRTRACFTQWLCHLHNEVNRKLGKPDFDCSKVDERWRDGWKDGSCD
# GASC-1 inh: blocks human GASC-1 demethylase activity; Q9H3R0; GST-JMJD2C(1-420) H3K9me3 demethylation, DELFIA europium; inhibition, % at 2.35 µM; 330,000 tested, 0.069% active; AID 2099;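 active means more than half of a compound's replicate wells show inhibition beyond 50%, single wells judged on their own value; inconclusive means some, but no more than half, of replicates pass 50% inhibition; inactive means no replicate passes 50% inhibition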;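 further: signal counts dimethyl H3K9 product captured on neutravidin plate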
# Target sequence (Q9H3R0 1-420 limits assumed): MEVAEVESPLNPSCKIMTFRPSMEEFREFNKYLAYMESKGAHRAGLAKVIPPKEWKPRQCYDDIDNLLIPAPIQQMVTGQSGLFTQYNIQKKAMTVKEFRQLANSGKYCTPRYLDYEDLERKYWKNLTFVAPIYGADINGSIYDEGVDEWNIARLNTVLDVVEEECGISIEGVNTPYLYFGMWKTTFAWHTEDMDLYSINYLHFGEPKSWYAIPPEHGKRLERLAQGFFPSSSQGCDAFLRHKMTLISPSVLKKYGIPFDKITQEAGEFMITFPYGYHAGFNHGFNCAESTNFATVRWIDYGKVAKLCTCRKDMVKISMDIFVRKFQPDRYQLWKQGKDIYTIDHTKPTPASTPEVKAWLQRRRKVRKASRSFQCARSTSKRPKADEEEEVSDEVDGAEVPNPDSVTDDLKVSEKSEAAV
# Numbers stand for hits; 0 = inactive; ? = inconclusive; - = no result shown.
SMILES,SMARCA2 activ,PfM18AAP inh,Exocytosis inh,beta cell repl,ALR inh,GASC-1 inh
N#Cc1ccc(C2=NC(C(F)(F)F)(C(F)(F)F)c3c(n(Cc4ccco4)c(=O)[nH]c3=O)N2)cc1,0,0,0,0,96.3,0
CC(=O)Nc1ccc(SC[C@H](Cc2ccccc2)N2CCN(CC(C)C)CCC2=O)cc1,0,-,0,0,-,0
O=C(CCCc1c[nH]c2ccccc12)NCc1cccs1,0,0,0,0,90.2,0
Cc1ccc2nc(CCc3ccc(N)cc3)[nH]c2c1,0,0,0,0,99,0
O=C(CSCc1nc2ccccc2[nH]1)Nc1ccc2ccccc2c1,0,0,0,0,99,0
C[C@H](CO)N1C[C@H](C)[C@@H](CN(C)S(=O)(=O)c2ccc(F)cc2)Oc2ccc(NC(=O)C3CC3)cc2C1=O,0,-,0,0,0,62.0
Cc1ccc(S(=O)(=O)N(C)/N=C/c2ccc(N(C)C)cc2)cc1,0,0,0,0,99,0
COc1ccc2nc(SCC(=O)Nc3c(C)cccc3C)[nH]c2c1,0,0,0,0,0,0
COc1ccc(-c2cc3nnc(-c4ccccc4)nc3s2)cc1,0,0,0,0,94,0
O=C(CSc1nnc(-c2ccccc2)n1-c1ccccc1)Nc1ccccc1-c1ccccc1,0,-,-,-,-,-
CCCc1nc(SCC(=O)Nc2ccc(N3CCOCC3)cc2)c2ccccc2n1,0,0,0,0,98.5,0
O=C(Nc1cccnc1)C1Cc2c(-c3ccc4c(c3)OCO4)ccnc2O1 (configuration not stated),0,-,0,-,-,-
COc1ccc(NC(=O)CSc2c3c(nc4ccccc24)CCC3)c(OC)c1,0,0,0,0,98,0
Cc1ccc(CN2C(C(=O)NC3CCCC3)CSCCS2(=O)=O)cc1 (configuration not stated),0,-,-,-,-,-
CCCCNC(=O)c1ccc2c(SCC(=O)O)c3c(nc2c1)CCCC3,0,0,0,0,-,0
Cc1ccc(NC(=O)CSc2nccn2Cc2ccccc2)cc1C,0,0,0,0,98.3,0
Oc1ccc(C(=S)N2CCN(c3cccc(Cl)c3)CC2)cc1,0,0,0,0,0,0
CCOc1ccc(NC(=O)CSc2nncc(=O)n2N)cc1,0,0,0,0,95.7,0
Cn1c(-c2ccc(F)cc2)cnc1NCc1ccc(F)cc1,0,0,0,0,91.3,?
CC(=O)Nc1ccc(SCC(=O)Nc2ccccc2-c2ccccc2)cc1,0,0,0,0,98.4,0
C=CCN1C(=O)C(CC(=O)O)SC1=Nc1ccc(C(=O)O)cc1 (configuration not stated),0,0,0,0,0,0
COc1ccc2c(c1)CN1C(=O)N(CCc3ccccc3)S(=O)(=O)CC21 (configuration not stated),0,-,-,-,-,-
CC(C)c1ccc(S(=O)(=O)Nc2ccc(N3CCOCC3)cc2)cc1,0,0,0,0,0,0
CN(C)C(=O)N1CCN(C(=O)[C@H](CCc2ccccc2)NC(=O)[C@H]2O[C@@H](n3cnc4c(N)ncnc43)[C@H](O)[C@@H]2O)CC1,0,-,-,-,-,-
CC(C)c1ccccc1NC(=O)CCc1nc2ccccc2s1,0,30,0,0,0,0
SMILES,SMARCA2 activ,PfM18AAP inh,Exocytosis inh,beta cell repl,ALR inh,GASC-1 inh
c1ccc(-c2c[nH]c3ccc(OCc4ccc5ccccc5n4)c(-c4ccccc4)c23)cc1,0,-,-,-,-,-
CC(=O)Nc1ccc2nc(-c3cccs3)[nH]c2c1,0,0,0,0,-,0
O=C(NNC(=O)c1ccncc1)Nc1cccc([N+](=O)[O-])c1,0,0,90,0,0,0
O=C(CCc1ccccc1)NCC(c1ccco1)N1CCc2ccccc21 (configuration not stated),0,-,0,0,98,0
Cc1cc(O)c(-c2cc(C(=O)Nc3cccnc3)[nH]n2)cc1C,0,0,0,0,0,0
CN(C)/C=C(\C#N)C(=O)N/N=C(\CC(=O)C(F)(F)F)c1ccco1,0,30,0,0,-,0
COc1cccc(NC2=C(NCCO)C(=O)c3ccccc3C2=O)c1,0,0,0,0,87,0
Brc1c(CSc2nnc(-c3ccco3)o2)nc2ccccn12,0,0,0,0,97,0
Cc1ccc(N=Nc2ccc(O)cc2)c(Br)c1,0,0,0,0,92.2,0
COc1cc(OC)cc(C(=O)NC(=S)NNC(=O)[C@H]2C[C@@H]2c2ccccc2)c1,0,0,0,0,99,0
C=CCN1C(=O)[C@H](CC(=O)N2CCCC2)[C@@]2(C(=O)OCC)CCCC=C12,0,-,-,-,-,-
Cc1ccc(NC2c3ncccc3C(=O)N2C2CCCCC2)cc1 (configuration not stated),0,0,0,0,96.0,0
COc1cccc(NC(=S)NNC(=O)Cn2nc([N+](=O)[O-])cc2C)c1,0,0,0,0,0,0
O=C(NCC(c1ccco1)N1CCc2ccccc21)c1ccccc1Br (configuration not stated),0,-,0,0,0,0
COC(=O)CNc1ccc2c(c1)OCO2,0,31,0,0,0,0
CCOC(=O)CS(=O)(=O)c1ccccc1,0,0,0,0,0,0
CC1(C(=O)NS(=O)(=O)c2ccc3c(c2)CCO3)CCN1C(=O)Cc1ccc(-c2ccccc2)cc1 (configuration not stated),0,-,0,-,-,-
Cc1ccc(C(=O)Nc2cccc(-c3cnc4ccccc4n3)c2)cc1,0,0,0,0,0,0
S=C1NCN(CC2CC2)CN1,0,-,-,-,-,-
COC(=O)[C@]12C[C@H](CC(=O)NCc3cccc(C(F)(F)F)c3)C(=O)N(Cc3ccccc3)C1=C[C@H](C(C)C)O[C@@H]2C1CC1,0,-,-,-,-,-
CC(=O)c1ccc(S(=O)(=O)NCC(=O)NC(c2nc3ccccc3[nH]2)C(C)C)cc1 (configuration not stated),0,-,0,0,99,0
C=CCNc1cccc2c1S(=O)(=O)N[C@@H](C)CO2,0,-,-,-,-,-
Cc1cc(NCCCn2ccnc2)n2nc(-c3ccc(F)cc3)cc2n1,0,0,0,0,0,0
CCN(c1ccc(NC(=O)CCNC(=O)c2ccco2)cc1)C(C)C,0,0,0,0,99,0
CCOc1cccc(=O)c2c(C)n(-c3ccc(C(=O)O)cc3)c(C)c12,0,0,0,0,96,0
SMILES,SMARCA2 activ,PfM18AAP inh,Exocytosis inh,beta cell repl,ALR inh,GASC-1 inh
CCOC(=O)CN(C(=O)CSc1nnc(CNc2ccc(C)cc2C)o1)c1ccccc1,0,0,0,0,96,0
CC(C)c1ccc(NC2CCCN(C(=O)c3cc(C(C)C)nc(N)n3)C2)cc1 (configuration not stated),0,0,0,0,97,0
CCN(CCCNC(=O)COc1cc(=O)n(C)c2ccccc12)c1cccc(C)c1,0,0,0,0,98,0
Cc1cc(C)n2c(NC3CCCCC3)c(-c3cccnc3)nc2n1,0,-,0,-,-,-
Cc1cccc(C)c1NC(=O)C(CCc1ccccc1)N1CCN(CCN(C)C)CC1 (configuration not stated),0,-,-,-,-,-
CC(C)(C)Nc1nc(Cl)nc(N(C#N)CN2C(=O)c3ccccc3S2(=O)=O)n1,0,0,0,0,92.2,0
Cc1ccc(/C=N/NC(=O)CSc2nc3ccccc3n2C)s1,0,0,0,0,89,0

# Source: PubChem BioAssay (several laboratories)
